PubChem BioAssay AID793 (The Scripps Research Institute Molecular Screening Center, 2007)
Among all 140,000 compounds or so, about 1,400 (1%) were called active. Rule as the data show it: active = inhibition above about 17%; inactive = the rest. For the sample, actives were picked, then their nearest neighbours and some compounds at random.

The compounds below were run against Neuropeptide Y receptor type 2 (Homo sapiens) (UniProt P49146) (assay: blockers of human neuropeptide Y Y2 receptor – cell-based, primary screen (AID 793;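 also: 0% = vehicle with agonist challenge and 100% = reference antagonist with challenge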)). Conditions: NPY-Y2 expressing cells, antagonist mode; at 2.7 µM; active compounds read high.
Sequence of Neuropeptide Y receptor type 2 (Homo sapiens) (P49146 whole entry, looked up): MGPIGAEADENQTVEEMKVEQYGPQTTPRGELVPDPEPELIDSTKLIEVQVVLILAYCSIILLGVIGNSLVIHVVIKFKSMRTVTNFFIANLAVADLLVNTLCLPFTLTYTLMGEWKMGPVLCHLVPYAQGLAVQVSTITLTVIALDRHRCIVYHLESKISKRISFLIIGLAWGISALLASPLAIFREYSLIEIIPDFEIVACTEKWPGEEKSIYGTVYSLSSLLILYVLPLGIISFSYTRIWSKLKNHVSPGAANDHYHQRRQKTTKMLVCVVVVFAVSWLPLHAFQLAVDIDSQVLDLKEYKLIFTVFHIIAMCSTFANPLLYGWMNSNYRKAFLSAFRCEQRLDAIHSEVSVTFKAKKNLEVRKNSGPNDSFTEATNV
In the case of `CCC1(CC)Cc2ccccc2-c2nc3ccccc3c(=O)n21`, the inhibition is reported as 7.5% (inactive).
In the case of `COc1cc(Cl)c(C)cc1NC(=O)[C@@H]1CCCN1C(=O)c1cccs1`, the inhibition is reported as 6.63% (inactive).
In the case of `COc1ccc(-c2oc3ncn(Cc4ccco4)c(=N)c3c2-c2ccc(OC)cc2)cc1`, the inhibition is reported as 18.1% (active).
In the case of `CCOc1ccc(S(=O)(=O)N/N=C(\C)c2ccc(Cl)c(Cl)c2Cl)cc1`, the inhibition is reported as 17.4% (active).
`Cc1ccccc1C(=O)NNC(=O)CN1C(=O)c2ccccc2C1=O` was tested, and the inhibition was 4.26% (inactive).
`COc1ccccc1N1CCN(CC(=O)NC(=O)NCc2ccco2)CC1` was tested, and the inhibition was 2.56% (inactive).
In the case of `CCOc1ccc(C(O)Cn2c(=N)n(CCN3CCCCC3)c3ccccc32)cc1` (stereo unspecified), the inhibition is reported as 18.8% (active).
In the case of `CCCc1cc(=O)[nH]c(SCc2cc(=O)oc3c(C)c(C)ccc23)n1`, the inhibition is reported as 6.69% (inactive).
`COc1ccc(-c2noc(COc3ccc(Cl)c(C)c3)n2)cc1` was tested, and the inhibition was 18.2% (active).
`COc1ccc(Cn2c(-c3ccc(Cl)cc3)c[n+]3ccccc23)cc1` was tested, and the inhibition was 1.35% (inactive).
With `N#CCOc1ccc(C2=NO[C@@H]3[C@@H]4C[C@@H]([C@H]5C(=O)N(c6ccc7c(c6)OCO7)C(=O)[C@@H]45)[C@H]23)cc1` the inhibition was 3.09% (inactive).
With `CCOc1ccc(S(=O)(=O)NCC2CCCO2)cc1` (stereo unspecified) the inhibition was 2.22% (inactive).
`O=C(CSc1nc2ccccc2o1)N1c2ccccc2Sc2ccc(Cl)cc21` was tested, and the inhibition was 6.15% (inactive).
For `CCS(=O)(=O)n1nc(-c2ccccc2)nc1SCc1ccccc1`, the inhibition was 11.5% (inactive).
With `O=C(CN1C(=O)NC(Cc2ccccc2)(Cc2ccccc2)C1=O)NCC1CCCCC1` the inhibition was 80.5% (active).
With `CC(Nc1nc(N2CCCC2)nc2ccccc12)c1ccccc1` (stereo unspecified) the inhibition was 54.6% (active).
With `O=C(COC(=O)c1cc([N+](=O)[O-])ccc1NCc1ccccc1)NC1CCCCC1` the inhibition was 5.74% (inactive).
`CCC1S/C(=N/N=C/c2ccco2)NC1=O` (stereo unspecified) was tested, and the inhibition was 2.82% (inactive).
With `COc1ccnc(Oc2ccccc2)n1` the inhibition was 1.08% (inactive).
With `Cc1ccc(Cn2c(NC(=O)c3ccco3)nc3ccccc32)cc1` the inhibition was 15.8% (inactive).
`Cn1c(=O)c2c(nc(SCC(=O)Nc3ccccc3N3CCCCC3)n2C)n(C)c1=O` was tested, and the inhibition was 3.41% (inactive).
For `COc1ccc(N2CCN(Cc3nnc(-c4ccccc4)o3)CC2)cc1`, the inhibition was 3.16% (inactive).
`COc1ccc2c(c1)C(C)=CC(C)(C)N2C(=O)Nc1ccccc1` was tested, and the inhibition was 0.85% (inactive).
For `CCCCCNC(=O)c1cccnc1SCC(=O)Nc1ccccc1OC`, the inhibition was 1.23% (inactive).
For `C=CCNCCCCOc1ccccc1`, the inhibition was 28.3% (active).
In the case of `O=C(NCCOc1ccccc1)c1ccccc1`, the inhibition is reported as 0.21% (inactive).
`Cc1cc(C)nc(-n2ncc3c2CC(c2ccc(C(C)C)cc2)CC3=O)n1` (stereo unspecified) was tested, and the inhibition was 24.9% (active).
In the case of `CCOc1ccc(NC(=O)c2ccc(CSc3nnnn3C)cc2)cc1`, the inhibition is reported as 1.22% (inactive).
`OCCCN1c2ccccc2Nc2nnc(-c3ccccc3)cc21` was tested, and the inhibition was 3.77% (inactive).
In the case of `Cc1cc(C)nc(NC(=O)c2cccc([N+](=O)[O-])c2)c1`, the inhibition is reported as 2.05% (inactive).
In the case of `COc1ccc(OC)c2c(N)c(C#N)c(C(F)(F)C(F)(F)F)nc12`, the inhibition is reported as -1.33% (inactive).
With `O=C(Nc1nnc(SCc2ccc(Cl)cc2Cl)s1)C1COc2ccccc2O1` (stereo unspecified) the inhibition was -1.05% (inactive).
In the case of `O=S(=O)(O)c1nc2ccccc2n1Cc1ccc(Cl)cc1`, the inhibition is reported as 3% (inactive).
`COc1ccc(-c2noc(-c3ccc(C)cc3)n2)cc1` was tested, and the inhibition was 2.85% (inactive).
With `O=C(Nc1ccccc1)N1CCN(Cc2ccccc2)CC1` the inhibition was 0.29% (inactive).
In the case of `CCCC(=O)Nc1ccc(Cl)c(NC(=O)c2ccc(Br)o2)c1`, the inhibition is reported as -1.21% (inactive).
`Cc1cc(C(=O)OCC(=O)N2c3ccccc3NC(=O)C2(C)C)c(C)n1-c1ccccc1` was tested, and the inhibition was 20.1% (active).
`CCCCN(CC)C(=S)Nc1ccc2nc3n(c(=O)c2c1)CCCCC3` was tested, and the inhibition was 3.37% (inactive).
`O=C(NCc1cccnc1)c1cccnc1Sc1ccc(Cl)cc1` was tested, and the inhibition was -0.63% (inactive).
With `O=C1CCCC(O)=C1C=NCCc1ccccc1` the inhibition was 1.66% (inactive).
`Cc1nc2c(C(=O)NCc3cccs3)cnn2c(C)c1Cc1ccc(F)cc1` was tested, and the inhibition was 11.8% (inactive).
In the case of `CNC(=S)N/N=C/c1ccc(OCc2ccccc2)c(Br)c1`, the inhibition is reported as 6.18% (inactive).
`COc1ccc(/C=C/C(=O)c2cc(Br)ccc(=O)c2O)cc1` was tested, and the inhibition was 5.15% (inactive).
With `COCCCNCCOCCOc1ccc(Cl)cc1Br` the inhibition was 3.88% (inactive).
With `O=C(CCCCCNC(=O)c1ccccc1)N/N=C/c1ccccc1` the inhibition was -0.13% (inactive).
For `Cc1ccc(NC(=O)CN2CCC3(O)CCCCC3C2c2ccc3c(c2)OCO3)c(C)c1` (stereo unspecified), the inhibition was 21.3% (active).
With `CCCc1[nH]nc2c1C(C1CC=CCC1)C(C#N)=C(N)O2` (stereo unspecified) the inhibition was 2.32% (inactive).
For `Cc1cc(Oc2ccc(Cl)cc2)nc(SCC(=O)c2ccccc2)n1`, the inhibition was 48.6% (active).
For `CC12CN(Cc3ccccc3)CC(C)(CN(Cc3ccccc3)C1)C2=NO`, the inhibition was 28.4% (active).
For `O=C(/C=C/c1cnc2ccccc2n1)NC1CCCCCC1`, the inhibition was 5.1% (inactive).
With `COc1ccc(S(=O)(=O)NC(C)C)cc1C(=O)NC1CCCCC1` the inhibition was 5.96% (inactive).
